# Results reported in PubChem BioAssay AID1540 (National Center for Advancing Translational Sciences (NCATS), 2009).
# “And” between values parts separate entries of the source, which are not always exact repeats. Identical values can stand only once. Records with an inconclusive call do not appear. The source made the active and inactive calls. Calls follow the shape of the dose curve; as a rule, active = well fitted activation curve with a large enough effect; inconclusive = small, poorly fitted or top-dose-only effect, or effect the other way; inactive = flat fitted curve, though single readings scatter.
# Target: Pyruvate kinase PKM (Homo sapiens) (UniProt P14618)
# Sequence (P14618 whole entry, looked up, canonical isoform): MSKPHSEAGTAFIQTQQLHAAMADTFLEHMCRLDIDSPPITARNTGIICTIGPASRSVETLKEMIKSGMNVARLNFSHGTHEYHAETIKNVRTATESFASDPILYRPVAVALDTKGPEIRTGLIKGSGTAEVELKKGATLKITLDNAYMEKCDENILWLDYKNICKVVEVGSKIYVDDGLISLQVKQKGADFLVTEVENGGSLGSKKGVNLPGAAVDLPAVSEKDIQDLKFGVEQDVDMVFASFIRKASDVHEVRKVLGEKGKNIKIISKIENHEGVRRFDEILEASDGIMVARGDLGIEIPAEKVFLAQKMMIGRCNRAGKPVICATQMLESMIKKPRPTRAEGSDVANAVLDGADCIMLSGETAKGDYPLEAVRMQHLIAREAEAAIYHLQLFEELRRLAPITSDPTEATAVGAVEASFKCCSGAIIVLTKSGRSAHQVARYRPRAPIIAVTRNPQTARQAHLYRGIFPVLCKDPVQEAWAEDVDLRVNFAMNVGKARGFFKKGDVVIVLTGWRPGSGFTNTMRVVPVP
# Assay: Secondary assay for Activators of Human Pyruvate Kinase M2 isoform
# Details: purified hPK-M2, LDH-coupled NADH fluorescence kinetic; series mostly up to 57.5 µM
# From the text: Confirmatory assay NIH Chemical Genomics Center [NCGC] Matthew G. Vander Heiden, M.D., Ph.D. [Harvard Medical School, 77 Avenue Louis Pasteur, Boston, MA 02115] NCGC Assay Overview: Human pyruvate kinase muscle 2 (hPK-M2)enzyme was supplied as a highly purified (>95% pure) preparation from Harvard Medical School and a secondary assay was used to evaluate compounds. This assay couples the formation of pyruvate from hPK-M2 using lactate dehydrogenase (LDH) and NADH. The depletion of NADH is followed in a fluorescent-based kinetic assay that follows the formation of pyruvate to lactate, as catalyzed LDH (described by Hannaert et al., 2002)1 Pyruvate kinase substrates, PEP and ADP, were present in the assay at 0.1 mM and 4 mM respectively. In this kinetic assay initial rates were determined by following the fluorescence of NADH depletion.
# NCGC Assay Protocol Summary: Three uL of substrate mix (final concentration, 50 mM Tris-Cl pH 8.0, 200 mM KCl, 15 mM MgCl2, 0.1 mM PEP, 4.0 mM ADP, and 0.2 mM NADH) was dispensed into black-solid 1536 well plates. 23 nL of compounds were delivered by a pin tool and 1 uL of enzyme mix (final concentrations, 10 nM hPK-M2 and 1 uM of LDH) was added. Plates were immediately placed in ViewLux (Perkin Elmer) and NADH fluorescence was determined at 30 second exposure intervals for between 3 and 6 minutes. Data were normalized to the uninhibited and EC100 activation using known activators such as fructose-bis-phosphate.
row,Structure (SMILES),Potency
1,CSc1cc2c(s1)c1cnn(Cc3cccc(O)c3)c(=O)c1n2C,65.1 nM (active)
2,O=S(=O)(c1ccc2c(c1)OCCO2)N1CCN(S(=O)(=O)c2ccc3c(c2)OCCO3)CC1,398 nM (active)
3,Cc1cc2c(s1)c1cnn(Cc3ccc(F)cc3)c(=O)c1n2C,251 nM (active)
4,CC(=O)Nc1cccc(S(=O)(=O)N2CCCN(S(=O)(=O)c3ccc4c(c3)OCCO4)CC2)c1,819 nM (active)
5,O=S(=O)(c1ccc(F)cc1)N1CCN(S(=O)(=O)c2ccc3c(c2)OCCO3)CC1,199 nM (active)
6,COc1ccc(S(=O)(=O)N2CCN(S(=O)(=O)c3ccc(OC)cc3)CC2)cc1,398 nM (active) and 282 nM (active)
7,COc1cccc(S(=O)(=O)N2CCN(S(=O)(=O)c3ccc4c(c3)OCCO4)CC2)c1,562 nM (active)
8,O=S(=O)(c1ccc2c(c1)OCCO2)N1CCN(S(=O)(=O)c2cc(F)c(F)cc2F)CC1,562 nM (active)
9,Cn1c2cc(C=O)sc2c2cnn(Cc3ccccc3F)c(=O)c21,282 nM (active)
10,Cc1ccc(Cn2ncc3c4sc(C)cc4n(C)c3c2=O)c(C)c1,1780 nM (active)
11,Cc1cc2c(s1)c1cnn(Cc3cccc(Cl)c3)c(=O)c1n2C,355 nM (active)
12,C[C@H]1CN(S(=O)(=O)c2ccc3c(c2)OCCO3)CCN1S(=O)(=O)c1c(F)cccc1F,5010 nM (active)
13,Cc1ccc(C)c(OC2=NS(=O)(=O)c3ccccc32)c1,inactive
14,COc1cc(F)c(S(=O)(=O)N2CCN(S(=O)(=O)c3ccc(NC(C)=O)cc3)CC2)c(F)c1,14600 nM (active)
15,Nc1ccc(S(=O)(=O)N2CCCN(S(=O)(=O)c3ccc4c(c3)OCCO4)CC2)cc1,366 nM (active)
16,O=C(O)Cc1cc(F)c(S(=O)(=O)N2CCN(S(=O)(=O)c3ccc4c(c3)OCCO4)CC2)cc1F,14100 nM (active)
17,CC(=O)c1cc2c(s1)c1cnn(Cc3ccccc3F)c(=O)c1n2C,158 nM (active)
18,O=S(=O)(c1ccccc1)N1CCN(S(=O)(=O)c2ccc3c(c2)OCCO3)CC1,447 nM (active)
19,Cc1cc2c(s1)c1cnn(Cc3ccc(F)cc3F)c(=O)c1n2C,178 nM (active)
20,Nc1cccc(S(=O)(=O)N2CCN(S(=O)(=O)c3ccc4c(c3)OCCO4)CC2)c1,146 nM (active)

row,Structure (SMILES),Potency
1,Cn1c2cc(C(=O)O)sc2c2cnn(Cc3ccccc3F)c(=O)c21,8910 nM (active)
2,Nc1ccc(S(=O)(=O)N2CCN(S(=O)(=O)c3ccc4c(c3)OCCO4)CC2)cc1,163 nM (active)
3,Cc1cc2c(s1)c1cnn(Cc3cccc(Cn4ncc5c6sc(C)cc6n(C)c5c4=O)c3F)c(=O)c1n2C,35500 nM (active)
4,Cc1ccc(Cn2ncc3c4sc(C)cc4n(C)c3c2=O)cc1,1260 nM (active)
5,Cn1c2cc(C#N)sc2c2cnn(Cc3ccc(F)cc3)c(=O)c21,282 nM (active)
6,COC(=O)c1cc2c(s1)c1cnn(Cc3ccccc3F)c(=O)c1n2C,355 nM (active)
7,CCOC(=O)CCc1cc(F)c(S(=O)(=O)N2CCN(S(=O)(=O)c3ccc4c(c3)OCCO4)CC2)cc1F,10000 nM (active)
8,Nc1ccc(S(=O)(=O)N2CCN(S(=O)(=O)c3c(F)cccc3F)CC2)cc1,410 nM (active)
9,Cc1cc2c(s1)c1cnn(Cc3ccccc3Cl)c(=O)c1n2C,562 nM (active)
10,CSc1cc2c(s1)c1cnn(Cc3ccccc3F)c(=O)c1n2C,708 nM (active)
11,C=CCc1cc(F)c(S(=O)(=O)N2CCN(S(=O)(=O)c3ccc4c(c3)OCCO4)CC2)cc1F,2000 nM (active)
12,COc1cc(F)c(S(=O)(=O)N2CCN(S(=O)(=O)c3ccc(N)cc3)CC2)c(F)c1,183 nM (active)
13,C=Cc1cc2c(s1)c1cnn(Cc3ccccc3F)c(=O)c1n2C,562 nM (active)
14,COc1ccc(Cn2ncc3c4sc(C)cc4n(C)c3c2=O)cc1,199 nM (active)
15,Cc1cc2c(s1)c1cnn(Cc3ccc(Cl)cc3)c(=O)c1n2C,1120 nM (active)
16,CCn1c2cc(C)sc2c2cnn(Cc3ccccc3F)c(=O)c21,5010 nM (active)
17,CCCc1cc(F)c(S(=O)(=O)N2CCN(S(=O)(=O)c3ccc4c(c3)OCCO4)CC2)cc1F,8910 nM (active)
18,O=S(=O)(c1ccc2c(c1)OCCO2)N1CCCN(S(=O)(=O)c2c(F)cccc2F)CC1,891 nM (active)
19,O=S(=O)(c1ccc2ccccc2c1)N1CCN(S(=O)(=O)c2c(F)cccc2F)CC1,8.91 µM (active) and 158 nM (active)
20,O=S(=O)(c1ccc2c(c1)OCCO2)N1CCN(S(=O)(=O)c2ccc(F)cc2F)CC1,501 nM (active)
